# In PubChem BioAssay (NCATS):
# Records with an inconclusive call do not appear. Values without a mark were called inactive. Activity calls are given as the source filed them. The call rests on the fitted dose curve.
# Test: Primary qHTS for inhibitors of SARS-S pseudo-typed particle cell entry (AID 1479145); further: nearly all actives have a fitted effect of over 45% in size
# Conditions: SARS-S pseudotyped particle cell entry, luciferase reporter; series mostly up to 57.1 µM; activity change, negative = inhibition: at the top concentration
# On the % scale 0 is the no-effect control and ±100 the full control effect.
Compound,"activity change, negative = inhibition [%]",outcome
OCc1cc(C(O)CNCCCCCCOCCCCc2ccccc2)ccc1O (stereo unspecified),-7.32,–
COc1ccc(-n2nc(CCC(=O)N(C)O)cc2-c2ccc(Cl)cc2)cc1,1.52,–
Oc1ccc(O)cc1,–,inactive

# Test: Primary qHTS for Huh7 cytotoxicity: counterscreen for inhibitors of MERS-S pseudotyped particle cell entry (AID 1479147); further: potency means the concentration at half of the fitted maximal effect
# Conditions: cell viability read-out; series mostly up to 57.1 µM; activity change, negative = cytotoxicity: at the top concentration
Compound,outcome,"activity change, negative = cytotoxicity [%]",Potency
O=C(OCC(O)CO)c1ccccc1Nc1ccnc2c(C(F)(F)F)cccc12 (stereo unspecified),inactive,–,–
CCOC(=O)c1ccc(OC(=O)CCCCCN=C(N)N)cc1,inactive,–,–
CCCCC(CC)COC(=O)C(C#N)=C(c1ccccc1)c1ccccc1 (stereo unspecified),inactive,–,–
N=C(N)c1ccc(OCCCOc2ccc(C(=N)N)cc2)cc1,–,-23.4,–
C[N+]1(C)CCC(=C(c2ccccc2)c2ccccc2)CC1,–,1.56,–
CC(=O)Oc1ccc(C2(c3ccc(OC(C)=O)cc3)Oc3ccccc3NC2=O)cc1,–,-8.29,–
C[C@@H]1CCC[C@H](C)N1CCCC(O)(c1ccccc1)c1ccccn1 (stereo partly specified),inactive,–,–
COc1ccc(CCN(C)CCCC(C#N)(c2cc(OC)c(OC)c(OC)c2)C(C)C)cc1OC (stereo unspecified),–,-26,–
OC(CCN1CCCCC1)(c1ccccc1)c1ccccc1,inactive,–,–
CCN(CC)CCOC(=O)C(Cc1cccc2ccccc12)CC1CCCO1 (stereo unspecified),inactive,–,–
O=C1O[C@H]([C@@H](O)CO)C(O)=C1O,–,2.37,–
Nc1c(NC/C=C\COc2cc(CN3CCCCC3)ccn2)c(=O)c1=O,inactive [at 26.4 µM],–,–
CCOc1ccc(Cc2nccc3cc(OCC)c(OCC)cc23)cc1OCC,–,–,12.6 µM (active)
Oc1c(Cl)cc(Cl)cc1Sc1cc(Cl)cc(Cl)c1O,–,-10.7,–
Oc1ccc(Cl)cc1Cc1cc(Cl)ccc1O,–,-17.4,–
c1ccc(-c2ccc(C(c3ccccc3)n3ccnc3)cc2)cc1 (stereo unspecified),–,-22.3,–
CCCCNc1ccc(C(=O)OCCN(CC)CC)cc1,–,-7.9,–
C1CCN2C[C@@H]3C[C@@H](CN4CCCC[C@@H]34)[C@H]2C1,inactive,–,–
Clc1ccccc1C(c1ccccc1)(c1ccccc1)n1ccnc1,–,-26,–

Compound,outcome,"activity change, negative = cytotoxicity [%]",Potency
CCCCCCCCCCCCOCCOCCOCCOCCOCCOCCOCCOCCOCCO,–,-3.85,–
C[n+]1cc2c3c(ccc2c2ccc4cc5c(cc4c21)OCO5)OCO3,–,–,8.91 µM (active)
CC(=O)Nc1ccc(S(=O)(=O)Nc2ccc([N+](=O)[O-])cc2)cc1,inactive,–,–
CCCCCCOC(=O)NC(=N)c1ccc(NCc2nc3cc(C(=O)N(CCC(=O)OCC)c4ccccn4)ccc3n2C)cc1,–,-7.26,–
CC1=C(C(=O)OC(C)C)C(c2cccc([N+](=O)[O-])c2)C(C(=O)OC2CN(C(c3ccccc3)c3ccccc3)C2)=C(N)N1 (stereo unspecified),inactive,–,–
Cn1cc(C(=O)[C@@H]2CCc3nc[nH]c3C2)c2ccccc21,inactive,–,–
CC[N+](CC)(CC(=O)Nc1c(C)cccc1C)Cc1ccccc1,–,–,inactive
CCn1c(=O)c2c(nc(C=Cc3ccc(OC)c(OC)c3)n2C)n(CC)c1=O,–,-5.24,–
CN1CCC(=C2c3ccccc3CCc3cccnc32)CC1,–,-5.23,–
CN1CCN(c2c(F)cc3c(=O)c(C(=O)O)cn(CCF)c3c2F)CC1,–,-2.45,–
O=C1CC2(CCCC2)CC(=O)N1CCCCN1CCN(c2ncccn2)CC1,inactive,–,–
N/C(=N\N=C\c1ccc(Cl)cc1)N/N=C/c1ccc(Cl)cc1,–,-5.85,–
O=C(OCC(O)CO)c1ccccc1Nc1ccnc2cc(Cl)ccc12 (stereo unspecified),inactive,–,–
C#CC1(O)CC[C@H]2[C@@H]3CCC4=CCCC[C@@H]4[C@H]3CC[C@@]21C (stereo partly specified),–,-2.05,–
CCCC(=O)O[C@]1(C(=O)CC)CC[C@H]2[C@@H]3CCC4=CC(=O)CC[C@]4(C)[C@H]3[C@@H](O)C[C@@]21C,inactive,–,–
Nc1ccn([C@H]2CC[C@@H](CO)O2)c(=O)n1,inactive,–,–
CN(C)CCC(c1ccccc1)c1ccccn1 (stereo unspecified),inactive,–,–
CC(C)N=C(N)/N=C(\N)Nc1ccc(Cl)cc1,–,-5.9,–

# Test: Primary qHTS for inhibitors of MERS-S pseudo-typed particle cell entry (AID 1479149); further: nearly all actives have a fitted effect of over 60% in size; further: potency means the concentration at half of the fitted maximal effect
# Conditions: MERS-S pseudotyped particle entry, luciferase; series mostly up to 57.1 µM; activity change, negative = inhibition: at the top concentration
Compound,outcome,"activity change, negative = inhibition [%]",Potency
O=C(OCC(O)CO)c1ccccc1Nc1ccnc2c(C(F)(F)F)cccc12 (stereo unspecified),inactive,–,–
CCOC(=O)c1ccc(OC(=O)CCCCCN=C(N)N)cc1,–,-12.1,–
CCCCC(CC)COC(=O)C(C#N)=C(c1ccccc1)c1ccccc1 (stereo unspecified),–,-11.4,–
C[N+]1(C)CCC(=C(c2ccccc2)c2ccccc2)CC1,–,-24.9,–
CC(=O)Oc1ccc(C2(c3ccc(OC(C)=O)cc3)Oc3ccccc3NC2=O)cc1,–,-14.1,–
C[C@@H]1CCC[C@H](C)N1CCCC(O)(c1ccccc1)c1ccccn1 (stereo partly specified),inactive,–,–
COc1ccc(CCN(C)CCCC(C#N)(c2cc(OC)c(OC)c(OC)c2)C(C)C)cc1OC (stereo unspecified),–,-15.5,–
OC(CCN1CCCCC1)(c1ccccc1)c1ccccc1,inactive,–,–
CCN(CC)CCOC(=O)C(Cc1cccc2ccccc12)CC1CCCO1 (stereo unspecified),–,-14.9,–
O=C1O[C@H]([C@@H](O)CO)C(O)=C1O,–,-0.927,–
Nc1c(NC/C=C\COc2cc(CN3CCCCC3)ccn2)c(=O)c1=O,inactive [at 26.4 µM],–,–
CCOc1ccc(Cc2nccc3cc(OCC)c(OCC)cc23)cc1OCC,–,–,3.55 µM (active)
CCCCNc1ccc(C(=O)OCCN(CC)CC)cc1,–,-3.33,–
C1CCN2C[C@@H]3C[C@@H](CN4CCCC[C@@H]34)[C@H]2C1,inactive,–,–
CCCCCCCCCCCCOCCOCCOCCOCCOCCOCCOCCOCCOCCO,–,–,8.91 µM (active)
CC(=O)Nc1ccc(S(=O)(=O)Nc2ccc([N+](=O)[O-])cc2)cc1,inactive,–,–

Compound,outcome,"activity change, negative = inhibition [%]",Potency
CCCCCCOC(=O)NC(=N)c1ccc(NCc2nc3cc(C(=O)N(CCC(=O)OCC)c4ccccn4)ccc3n2C)cc1,–,–,10 µM (active)
CC1=C(C(=O)OC(C)C)C(c2cccc([N+](=O)[O-])c2)C(C(=O)OC2CN(C(c3ccccc3)c3ccccc3)C2)=C(N)N1 (stereo unspecified),–,-5.21,–
Cn1cc(C(=O)[C@@H]2CCc3nc[nH]c3C2)c2ccccc21,inactive,–,–
CC[N+](CC)(CC(=O)Nc1c(C)cccc1C)Cc1ccccc1,–,–,inactive
CCn1c(=O)c2c(nc(C=Cc3ccc(OC)c(OC)c3)n2C)n(CC)c1=O,inactive,–,–
CN1CCC(=C2c3ccccc3CCc3cccnc32)CC1,inactive,–,–
CN1CCN(c2c(F)cc3c(=O)c(C(=O)O)cn(CCF)c3c2F)CC1,–,0.689,–
O=C1CC2(CCCC2)CC(=O)N1CCCCN1CCN(c2ncccn2)CC1,–,-4.54,–
N/C(=N\N=C\c1ccc(Cl)cc1)N/N=C/c1ccc(Cl)cc1,–,-91.5,–
O=C(OCC(O)CO)c1ccccc1Nc1ccnc2cc(Cl)ccc12 (stereo unspecified),inactive,–,–
C#CC1(O)CC[C@H]2[C@@H]3CCC4=CCCC[C@@H]4[C@H]3CC[C@@]21C (stereo partly specified),–,-19.2,–
CCCC(=O)O[C@]1(C(=O)CC)CC[C@H]2[C@@H]3CCC4=CC(=O)CC[C@]4(C)[C@H]3[C@@H](O)C[C@@]21C,inactive,–,–
Nc1ccn([C@H]2CC[C@@H](CO)O2)c(=O)n1,–,-14.4,–
CN(C)CCC(c1ccccc1)c1ccccn1 (stereo unspecified),–,-3.63,–
CC(C)N=C(N)/N=C(\N)Nc1ccc(Cl)cc1,–,-19.6,–
